Several values for one entry are separate records, joined by “and”; a condition that tells them apart may be missing. Equal entries are not always repeated. Screen size: about 5,500 compounds; about 2,000 (36%) were called active. Roughly 18% stayed inconclusive and do not appear here. Rule as the data show it: active = normalized growth mostly below about 0.91 (no sharp cut-off); inconclusive = no clear call, values can overlap the other calls; inactive = mostly above about 0.92. The list shows a part of the results.
Experiment: chemical genetic growth profiling, strain panel (AID 1159580);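 also: tested at 20 µM; growth read once vehicle control cultures reached saturation at 30 °C; 1 = growth at the plate median or of vehicle wells; lower values mean less growth of the strain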
Settings: growth OD

Measured: normalized growth

Cn1c(=O)c2[nH]c(C3CCCC3)nc2n(C)c1=O
inactive: S. cerevisiae deletion strains, locus YJR075W, strain HOC1, hits give low values 1.01 and 1.04 | S. cerevisiae deletion strains, locus YKL009W, strain mrt4, hits give low values 1 | S. cerevisiae deletion strains, locus YKL068W, hits give low values 1.02 | S. cerevisiae deletion strains, locus YKL085W, strain MDH1 (second series), hits give low values 1.05 | S. cerevisiae deletion strains, locus YKL085W, strain MDH1, hits give low values 1.05 | S. cerevisiae deletion strains, locus YKL160W, strain elf1, hits give low values 0.983 | S. cerevisiae deletion strains, locus YKL190W, strain CNB1, hits give low values 1.02 | S. cerevisiae deletion strains, locus YKR001C, strain vps1, hits give low values 1 | S. cerevisiae deletion strains, locus YKR026C, strain gcn3, hits give low values 1 | S. cerevisiae deletion strains, locus YKR091W, strain srl3, hits give low values 0.991 | S. cerevisiae deletion strains, locus YLL001W, strain dnm1, hits give low values 0.97 | S. cerevisiae deletion strains, locus YLL026W, hits give low values 0.989 | S. cerevisiae deletion strains, locus YLL041C, strain sdh2, hits give low values 0.988 | S. cerevisiae deletion strains, locus YLR027C, strain aat2, hits give low values 0.995 | S. cerevisiae deletion strains, locus YLR039C, strain RIC1, hits give low values 0.966 | S. cerevisiae deletion strains, locus YLR058C, strain SHM2, hits give low values 1.01 | S. cerevisiae deletion strains, locus YLR102C, strain apc9, hits give low values 0.999 | S. cerevisiae deletion strains, locus YLR113W, strain HOG1, hits give low values 1 | S. cerevisiae deletion strains, locus YLR221C, strain rsa3, hits give low values 0.988 | S. cerevisiae deletion strains, locus YLR258W, strain gsy2, hits give low values 0.972 | S. cerevisiae deletion strains, locus YLR262C, strain YPT6 (second series), hits give low values 0.997 | S. cerevisiae deletion strains, locus YLR262C, strain YPT6, hits give low values 1.04 | S. cerevisiae deletion strains, locus YLR268W, strain sec22, hits give low values 0.988 | S. cerevisiae deletion strains, locus YLR320W, strain mms22, hits give low values 0.989 | S. cerevisiae deletion strains, locus YLR330W, strain CHS5, hits give low values 1.01 | S. cerevisiae deletion strains, locus YLR342W, strain FKS1 (second series), hits give low values 1 | S. cerevisiae deletion strains, locus YLR342W, strain FKS1, hits give low values 0.986 | S. cerevisiae deletion strains, locus YLR357W, strain rsc2, hits give low values 0.954 | S. cerevisiae deletion strains, locus YLR370C, strain arc18, hits give low values 0.997 | S. cerevisiae deletion strains, locus YLR371W, strain rom2, hits give low values 0.997 | S. cerevisiae deletion strains, locus YLR384C, strain iki3, hits give low values 0.986 | S. cerevisiae deletion strains, locus YLR418C, strain cdc73, hits give low values 0.989 | S. cerevisiae deletion strains, locus YML016C, strain PPZ1, hits give low values 1.02 | S. cerevisiae deletion strains, locus YML032C, strain rad52, hits give low values 0.99 | S. cerevisiae deletion strains, locus YML120C, strain ndi1, hits give low values 0.992 | S. cerevisiae deletion strains, locus YML124C, strain tub3, hits give low values 0.998 | S. cerevisiae deletion strains, locus YMR058W, strain fet3, hits give low values 1 | S. cerevisiae deletion strains, locus YMR078C, strain ctf18, hits give low values 0.996 | S. cerevisiae deletion strains, locus YMR125W, strain sto1, hits give low values 0.979 | S. cerevisiae deletion strains, locus YMR129W, hits give low values 0.999 | S. cerevisiae deletion strains, locus YMR205C, strain PFK2, hits give low values 0.988 | S. cerevisiae deletion strains, locus YMR223W, strain ubp8, hits give low values 0.989 | S. cerevisiae deletion strains, locus YMR231W, strain pep5, hits give low values 0.988 | S. cerevisiae deletion strains, locus YMR263W, strain SAP30, hits give low values 1.02 and 0.995 | S. cerevisiae deletion strains, locus YMR307W, strain GAS1, hits give low values 1.05 and 1.01 | S. cerevisiae deletion strains, locus YNL067W, strain RPL9B, hits give low values 1.02 | S. cerevisiae deletion strains, locus YNL071W, strain lat1, hits give low values 0.997 | S. cerevisiae deletion strains, locus YNL128W, strain TEP1, hits give low values 1.01 and 0.993 | S. cerevisiae deletion strains, locus YNL153C, strain GIM3, hits give low values 1.01 and 0.975 | S. cerevisiae deletion strains, locus YNL175C, strain NOP13, hits give low values 0.977 | S. cerevisiae deletion strains, locus YNL183C, strain NPR1, hits give low values 0.942 | S. cerevisiae deletion strains, locus YNL197C, strain WHI3, hits give low values 0.935 | S. cerevisiae deletion strains, locus YNL209W, strain ssb2, hits give low values 0.996 | S. cerevisiae deletion strains, locus YNL224C, strain SQS1, hits give low values 0.989 | S. cerevisiae deletion strains, locus YNL233W, strain BNI4, hits give low values 1.01 | S. cerevisiae deletion strains, locus YNL248C, strain rpa49, hits give low values 0.968 | S. cerevisiae deletion strains, locus YNL250W, strain rad50, hits give low values 1 | S. cerevisiae deletion strains, locus YNL271C, strain bni1, hits give low values 0.989 | S. cerevisiae deletion strains, locus YNL298W, strain CLA4, hits give low values 0.998 | S. cerevisiae deletion strains, locus YNL307C, strain MCK1, hits give low values 0.996 | S. cerevisiae deletion strains, locus YNL322C, strain KRE1 (second series), hits give low values 0.985 | S. cerevisiae deletion strains, locus YNL322C, strain KRE1, hits give low values 1.01 | S. cerevisiae deletion strains, locus YNR049C, strain mso1, hits give low values 0.994 | S. cerevisiae deletion strains, locus YNR052C, strain pop2, hits give low values 1 | S. cerevisiae deletion strains, locus YOL006C, strain TOP1, hits give low values 1.05 | S. cerevisiae deletion strains, locus YOL012C, strain htz1 0.701 | S. cerevisiae deletion strains, locus YOL147C, strain pex11, hits give low values 0.986 | S. cerevisiae deletion strains, locus YOR001W, strain rrp6, hits give low values 0.989 | S. cerevisiae deletion strains, locus YOR061W, strain CKA2, hits give low values 1.01 | S. cerevisiae deletion strains, locus YOR069W, strain VPS5, hits give low values 1.01 | S. cerevisiae deletion strains, locus YOR070C, strain gyp1, hits give low values 0.998 | S. cerevisiae deletion strains, locus YOR080W, strain dia2, hits give low values 0.985 | S. cerevisiae deletion strains, locus YOR083W, strain WHI5 (second series), hits give low values 0.977 | S. cerevisiae deletion strains, locus YOR083W, strain WHI5, hits give low values 0.99 | S. cerevisiae deletion strains, locus YOR106W, strain vam3, hits give low values 0.991 | S. cerevisiae deletion strains, locus YOR136W, strain idh2, hits give low values 0.988 | S. cerevisiae deletion strains, locus YOR144C, strain elg1, hits give low values 0.998 | S. cerevisiae deletion strains, locus YOR184W, strain ser1, hits give low values 0.981 | S. cerevisiae deletion strains, locus YOR231W, strain MKK1, hits give low values 0.981 | S. cerevisiae deletion strains, locus YOR265W, strain rbl2, hits give low values 1 | S. cerevisiae deletion strains, locus YOR270C, strain vph1, hits give low values 1.02 | S. cerevisiae deletion strains, locus YOR290C, strain snf2, hits give low values 0.925 | S. cerevisiae deletion strains, locus YOR316C, strain cot1, hits give low values 0.999 | S. cerevisiae deletion strains, locus YPL051W, strain arl3, hits give low values 0.992 | S. cerevisiae deletion strains, locus YPL055C, strain LGE1, hits give low values 1.02 | S. cerevisiae deletion strains, locus YPL078C, strain atp4, hits give low values 0.997 | S. cerevisiae deletion strains, locus YPL106C, strain sse1, hits give low values 0.985 | S. cerevisiae deletion strains, locus YPL240C, strain hsp82, hits give low values 0.983 | S. cerevisiae deletion strains, locus YPL241C, strain CIN2, hits give low values 1.04 and 1.01 | S. cerevisiae deletion strains, locus YPL256C, strain CLN2, hits give low values 0.953 | S. cerevisiae deletion strains, locus YPR119W, strain clb2, hits give low values 0.997 | S. cerevisiae deletion strains, locus YPR141C, strain kar3, hits give low values 0.997 | S. cerevisiae deletion strains, locus YPR163C, strain tif3, hits give low values 0.998 | S. cerevisiae deletion strains, locus YPR167C, strain met16, hits give low values 0.997 | S. cerevisiae deletion strains, strain wtn01, hits give low values 1.01 | S. cerevisiae strains, strain wild type, hits give low values 1.01
